Assay results reported in the supplement of paper PMC6555819.

Tested on: VDR:RXRa (NR concentration 270 nM, RXRa partner concentration 90 nM)
Test: PBM binding z-score (relative to random genomic background probes); higher = stronger binding; sequences stand for … in GC…GCGATTGACAGCGTAGAATGAAGG
Protocol: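 Protein-binding microarray (Agilent 4x180K custom design, double-stranded 60-nt probes: 5' GC cap, 34-nt variable region, 24-nt constant primer region; full probe sequence given). Purified or IVT nuclear receptor:RXRα heterodimers (3:1 NR:RXRα, mostly 270:90 nM) or homodimers were incubated for 1 h in PBS with 2% milk and no ligand, then detected with Alexa488 antibodies. Fluorescence from o1-orientation probes (~5 replicates averaged) was converted to z-scores against 500 random hg19 background probes. Variable regions are seed direct-repeat (DR0–DR5) sites, all their single-nucleotide variants and half-site ablations.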

| Sequence | PBM binding z-score |
| --- | --- |
| CGCCCAAGGTCAAGGTCAGTGAAAGAGACTCGAA | 4.61 |
| TCATATACGTAAAGGTGAAAGTCGAACGATATGA | 1.05 |
| CCGCCTGGGGCATAAGGTTACCATAAGCCAGCCC | 0.151 |
| AGAACGAGGGCACACTGAGTTGATAGCAGAGTAG | 2.15 |
| TGAATGAGGTTAAGGATCAGGGAACGTGGCGTCG | 0.99 |
| TTACGAAGGTGAGCTGAGGTCGTTGATCCAACTC | 4.16 |
| ATATGTAGGTTATCGGGTGATTCAGTTTGCGCAT | 1.77 |
| CTCGAAAGGTCGTGCTCAGGTGAGCATACCAAAC | 3.27 |
| ATACCAAGGTGATCGTCAGGTCGTTGATACTAAC | 1.36 |
| AATCAAAGTTCACTAGGTAACGTAAGATTCAGCT | 3.91 |
| TAGCCTAGGTCATGAGCCAGTATACCACGCGAAC | 1.88 |
| TCATATCGGTAAACAGGTGAAAGTCCGTAAGTTA | 0.935 |
| CTACCAAGGTGTACAAGGTCGTTGATTACTATTC | 2.39 |
| CTTCAAAGTTCAAGGTAACGTAACAGAAAGCAGC | 3.51 |
| GCTGCTAGGTCAACTGATGGTCAGCTCAAGCTCG | 1.59 |
| CAAACTCGGTCACGAAAGGTCAAAGTCGAATGAC | 5.86 |
| ATCTCTAGGTAAAGATCAGTGAAAGATCGATAGA | -0.0816 |
| GATTGTAGATCAAGGTTAAGAAAGACTAAGCTAA | 0.0632 |
| TAGCCTAGGTCTGATCGGGCCAGTATACGCTATA | -0.771 |
| CGTCAAAGTTCAACTAAGGTAAAGTAAAGCACGC | 4.64 |

| Sequence | PBM binding z-score |
| --- | --- |
| CAAACTAGGTCACCGGAAGGTTAAAGTCCGCATG | 4.29 |
| AGAATGAGGTTACCAAAGATAAGGGAAACGCTTG | 1.07 |
| AGTCAAAGTTCAGGACGAGGTATCGTAAAGCACG | 2.29 |
| CCTACTGGGCCATTCGGAGGTCATTGATCATATG | 3.03 |
| AGAACGAGGGCACGCTGAGTTGATAGCGGAGTAG | 2.13 |
| CCTAGCAGGCCAATCTGGGTCACTCCAGGCTTGA | 0.284 |
| GCGACTGGCGCATCAGCAGGTTACCATAACTTAA | -0.625 |
| GATATTAGTTGAAAGGGCAACCGAATGATTCTCG | 0.661 |
| TAGCCTAGGTCAGATCGGCCCAGTATACGCTATA | 0.134 |
| ATCTCTAGGCAAGACTCAGTTCAGTGAAGAACGC | -0.0651 |
| TCTAGTTGGTCAAAGGGCACACACTCGAAATGCG | 1.78 |
| CGTCCAAGGTCAAAGGTCTGTGAAGAGATGACGG | 4.54 |
| ATATGTAGGTTTGCTGGGGTCATTCAGACTAGGC | 5.56 |
| CATACAGGGTGAGCTAGGCCAGAGTAGGGACGGC | -0.189 |
| TCTGCCAGGTCAACGATGGTCAGCTAATCTGCTA | 2.49 |
| CCTACTGGGCCATCAGGTCAGTGATATCAACGTT | 0.21 |
| TAGCCTAGGTCATTGGGCCAGTGTAGTACGCATC | 2.12 |
| CCTATTAGTTGACCATAAGTGCAACCGAAGCTCG | 1.31 |
| CGTCCAAGGTCATAGGAGGTCAGTGGAGACAGAT | 6.87 |
| TAGCCTAGGTCAGATTGGGCCAGTATACGCTATA | 0.524 |
